# Data published in paper PMC11006913.
# Residue numbers refer to the chain shown, from its start.
# Experiments:
# Test in all cases: PBM; 200 nM protein, PBS
# Settings in all cases: dsDNA, one strand shown
# [1] = target: T1, PAX4 (Homo sapiens, UniProt O43316 9-242, R200K)
# T1 sequence: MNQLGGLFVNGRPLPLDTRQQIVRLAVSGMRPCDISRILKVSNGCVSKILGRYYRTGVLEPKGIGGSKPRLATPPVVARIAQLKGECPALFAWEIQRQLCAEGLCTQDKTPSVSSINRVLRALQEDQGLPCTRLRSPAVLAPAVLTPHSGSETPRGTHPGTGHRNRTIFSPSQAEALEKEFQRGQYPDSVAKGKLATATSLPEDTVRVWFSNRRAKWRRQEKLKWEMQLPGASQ
# [2] = target: T2, VENTX (Homo sapiens, UniProt O95231 78-163, Y115F)
# T2 sequence: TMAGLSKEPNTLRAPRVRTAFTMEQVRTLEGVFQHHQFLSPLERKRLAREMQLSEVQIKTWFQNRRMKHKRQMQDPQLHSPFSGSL
# [3] = target: T3, PAX4 (Homo sapiens, UniProt O43316 9-242)
# T3 sequence: T1 sequence with K192R
# [4] = target: HOXA2 (Homo sapiens, UniProt O43364 129-215, R185T)
# HOXA2 (Homo sapiens, UniProt O43364 129-215, R185T), sequence (O43364 129-215 R185T): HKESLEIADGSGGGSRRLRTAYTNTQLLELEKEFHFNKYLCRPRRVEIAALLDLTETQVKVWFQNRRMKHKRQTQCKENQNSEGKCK
# [5] = target: ALX3 (Homo sapiens, UniProt O95076 139-225, N203Q)
# ALX3 (Homo sapiens, UniProt O95076 139-225, N203Q), sequence (O95076 139-225 N203Q): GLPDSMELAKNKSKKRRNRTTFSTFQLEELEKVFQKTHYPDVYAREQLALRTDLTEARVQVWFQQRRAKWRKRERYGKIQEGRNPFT
# [6] = target: T4, PAX4 (Homo sapiens, UniProt O43316 9-242, R200Q)
# T4 sequence: T1 sequence with K192Q
# [7] = target: T5, PAX4 (Homo sapiens, UniProt O43316 9-242, F177V)
# T5 sequence: T1 sequence with F169V, K192R
# [8] = target: ALX3 (Homo sapiens, UniProt O95076 139-225)
# ALX3 (Homo sapiens, UniProt O95076 139-225), sequence (O95076 139-225): as the sequence (O95076 139-225 N203Q) above, with Q65N counted along it
# [9] = target: T6, PAX4 (Homo sapiens, UniProt O43316 9-242, F177Y)
# T6 sequence: T1 sequence with F169Y, K192R
# [10] = target: ALX3 (Homo sapiens, UniProt O95076 139-225, L168V)
# ALX3 (Homo sapiens, UniProt O95076 139-225, L168V), sequence (O95076 139-225 L168V): as the sequence (O95076 139-225 N203Q) above, with L30V, Q65N counted along it
# [11] = target: T7, PAX4 (Homo sapiens, UniProt O43316 9-242, R227W)
# T7 sequence: T1 sequence with K192R, R219W
# [12] = target: HOXA4 (Homo sapiens, UniProt Q00056 201-287, W262F)
# HOXA4, sequence (Q00056 201-287 W262F): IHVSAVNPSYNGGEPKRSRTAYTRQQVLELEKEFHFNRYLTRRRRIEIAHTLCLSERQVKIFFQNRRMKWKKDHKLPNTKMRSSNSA
# [13] = target: ALX3 (Homo sapiens, UniProt O95076 139-225, N203S)
# ALX3 (Homo sapiens, UniProt O95076 139-225, N203S), sequence (O95076 139-225 N203S): as the sequence (O95076 139-225 N203Q) above, with Q65S counted along it
# [14] = target: T8, VENTX (Homo sapiens, UniProt O95231 78-163, R121Q)
# T8 sequence: T2 sequence with F38Y, R44Q
# [15] = target: MSX2 (Homo sapiens, UniProt P35548 130-214)
# MSX2, sequence (P35548 130-214): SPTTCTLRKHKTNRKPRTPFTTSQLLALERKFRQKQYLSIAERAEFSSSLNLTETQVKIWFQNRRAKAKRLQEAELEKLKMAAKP
# [16] = target: HOXA2 (Homo sapiens, UniProt O43364 129-215, R185K)
# HOXA2 (Homo sapiens, UniProt O43364 129-215, R185K), sequence (O43364 129-215 R185K): as the sequence (O43364 129-215 R185T) above, with T57K counted along it
# [17] = target: HOXA2 (Homo sapiens, UniProt O43364 129-215, Y150S)
# HOXA2 (Homo sapiens, UniProt O43364 129-215, Y150S), sequence (O43364 129-215 Y150S): as the sequence (O43364 129-215 R185T) above, with Y22S, T57R counted along it
# [18] = target: HOXA2 (Homo sapiens, UniProt O43364 129-215)
# HOXA2 (Homo sapiens, UniProt O43364 129-215), sequence (O43364 129-215): as the sequence (O43364 129-215 R185T) above, with T57R counted along it
# [19] = target: HOXA7 (Homo sapiens, UniProt P31268 116-202)
# HOXA7 (Homo sapiens, UniProt P31268 116-202), sequence (P31268 116-202): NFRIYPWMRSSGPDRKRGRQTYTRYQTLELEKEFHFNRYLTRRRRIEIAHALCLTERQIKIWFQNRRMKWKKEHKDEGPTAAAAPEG
# [20] = target: HOXA7 (Homo sapiens, UniProt P31268 116-202, W177C)
# HOXA7 (Homo sapiens, UniProt P31268 116-202, W177C), sequence (P31268 116-202 W177C): as the sequence (P31268 116-202) above, with W62C counted along it
sequence,measurement,setting,value
AATTAAGC,binding signal,[1],"11.7 upbm affinity estimate (log intensity, higher = more binding, comparable within an allelic series)"
same,binding signal,[2],"11.5 upbm affinity estimate (log intensity, higher = more binding, comparable within an allelic series)"
same,binding signal,[3],"12.2 upbm affinity estimate (log intensity, higher = more binding, comparable within an allelic series)"
same,binding signal,[4],"12.5 upbm affinity estimate (log intensity, higher = more binding, comparable within an allelic series)"
same,binding signal,[5],"8.44 upbm affinity estimate (log intensity, higher = more binding, comparable within an allelic series)"
same,binding signal,[6],"12 upbm affinity estimate (log intensity, higher = more binding, comparable within an allelic series)"
same,binding signal,[7],"10.5 upbm affinity estimate (log intensity, higher = more binding, comparable within an allelic series)"
same,binding signal,[8],"12.4 upbm affinity estimate (log intensity, higher = more binding, comparable within an allelic series)"
same,binding signal,[9],"11 upbm affinity estimate (log intensity, higher = more binding, comparable within an allelic series)"
same,binding signal,[10],"9.92 upbm affinity estimate (log intensity, higher = more binding, comparable within an allelic series)"
same,binding signal,[11],"10.9 upbm affinity estimate (log intensity, higher = more binding, comparable within an allelic series)"
same,binding signal,[12],"11.5 upbm affinity estimate (log intensity, higher = more binding, comparable within an allelic series)"
same,binding signal,[13],"8.49 upbm affinity estimate (log intensity, higher = more binding, comparable within an allelic series)"
GCCAATTA,binding signal,[14],"11.8 upbm affinity estimate (log intensity, higher = more binding, comparable within an allelic series)"
same,binding signal,[2],"11.5 upbm affinity estimate (log intensity, higher = more binding, comparable within an allelic series)"
same,binding signal,[4],"12.6 upbm affinity estimate (log intensity, higher = more binding, comparable within an allelic series)"
same,binding signal,[5],"8.33 upbm affinity estimate (log intensity, higher = more binding, comparable within an allelic series)"
same,binding signal,[6],"11.9 upbm affinity estimate (log intensity, higher = more binding, comparable within an allelic series)"
same,binding signal,[15],"14 upbm affinity estimate (log intensity, higher = more binding, comparable within an allelic series)"
same,binding signal,[8],"12.6 upbm affinity estimate (log intensity, higher = more binding, comparable within an allelic series)"
same,binding signal,[10],"10.4 upbm affinity estimate (log intensity, higher = more binding, comparable within an allelic series)"
same,binding signal,[13],"8.5 upbm affinity estimate (log intensity, higher = more binding, comparable within an allelic series)"
AATTAAGG,binding signal,[5],"8.39 upbm affinity estimate (log intensity, higher = more binding, comparable within an allelic series)"
same,binding signal,[8],"12.2 upbm affinity estimate (log intensity, higher = more binding, comparable within an allelic series)"
same,binding signal,[10],"9.9 upbm affinity estimate (log intensity, higher = more binding, comparable within an allelic series)"
same,binding signal,[13],"8.48 upbm affinity estimate (log intensity, higher = more binding, comparable within an allelic series)"
GAGGGGGC,binding signal,[4],"7.01 upbm affinity estimate (log intensity, higher = more binding, comparable within an allelic series)"
same,binding signal,[16],"10.1 upbm affinity estimate (log intensity, higher = more binding, comparable within an allelic series)"
same,binding signal,[17],"10.2 upbm affinity estimate (log intensity, higher = more binding, comparable within an allelic series)"
same,binding signal,[18],"7.38 upbm affinity estimate (log intensity, higher = more binding, comparable within an allelic series)"
GACAATTA,binding signal,[19],"11.2 upbm affinity estimate (log intensity, higher = more binding, comparable within an allelic series)"
same,binding signal,[15],"13.8 upbm affinity estimate (log intensity, higher = more binding, comparable within an allelic series)"
same,binding signal,[20],"8.85 upbm affinity estimate (log intensity, higher = more binding, comparable within an allelic series)"
CAATTAGG,binding signal,[14],"12 upbm affinity estimate (log intensity, higher = more binding, comparable within an allelic series)"
same,binding signal,[2],"11.7 upbm affinity estimate (log intensity, higher = more binding, comparable within an allelic series)"
same,binding signal,[4],"12.9 upbm affinity estimate (log intensity, higher = more binding, comparable within an allelic series)"
same,binding signal,[5],"8.27 upbm affinity estimate (log intensity, higher = more binding, comparable within an allelic series)"
same,binding signal,[16],"13 upbm affinity estimate (log intensity, higher = more binding, comparable within an allelic series)"
same,binding signal,[15],"13.8 upbm affinity estimate (log intensity, higher = more binding, comparable within an allelic series)"
same,binding signal,[8],"12.2 upbm affinity estimate (log intensity, higher = more binding, comparable within an allelic series)"
same,binding signal,[10],"9.81 upbm affinity estimate (log intensity, higher = more binding, comparable within an allelic series)"
same,binding signal,[17],"10.8 upbm affinity estimate (log intensity, higher = more binding, comparable within an allelic series)"
same,binding signal,[13],"8.37 upbm affinity estimate (log intensity, higher = more binding, comparable within an allelic series)"
same,binding signal,[18],"12.1 upbm affinity estimate (log intensity, higher = more binding, comparable within an allelic series)"
CGCAATTA,binding signal,[19],"11.2 upbm affinity estimate (log intensity, higher = more binding, comparable within an allelic series)"
same,binding signal,[2],"11.4 upbm affinity estimate (log intensity, higher = more binding, comparable within an allelic series)"
same,binding signal,[4],"12.4 upbm affinity estimate (log intensity, higher = more binding, comparable within an allelic series)"
same,binding signal,[16],"13.1 upbm affinity estimate (log intensity, higher = more binding, comparable within an allelic series)"
same,binding signal,[15],"13.7 upbm affinity estimate (log intensity, higher = more binding, comparable within an allelic series)"
same,binding signal,[17],"10.7 upbm affinity estimate (log intensity, higher = more binding, comparable within an allelic series)"
same,binding signal,[20],"8.67 upbm affinity estimate (log intensity, higher = more binding, comparable within an allelic series)"
same,binding signal,[18],"12.1 upbm affinity estimate (log intensity, higher = more binding, comparable within an allelic series)"
